High-throughput results as filed in PubChem BioAssay.
ELG1 genotox = inducers of genotoxicity in HEK293T ELG1-luciferase cells; HEK293T ELG1-luciferase reporter, luminescence, 16 h; Potency, µM (highest dose often 46 µM), inactives show top-dose activity change, positive = activation, actives largely listed as activators; hit rate 1.3% among 330,000; further: % of control where 0% means no effect; nearly all actives have a fitted effect of over 60% in size
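DMSO vehicle served as control against compound-treated ELG1-luciferase HEK293T cells; exposure lasted 16 hr at 37 °C and 5% CO2, followed by ONE-Glo luminescence detection after 30 min.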
Rab9 prom act = activates the Rab9 promoter; Huh7 Rab9 promoter-luciferase reporter, luminescence, 24 h; AID 485297; hit rate 2.8% among 320,000; Potency, µM (highest dose often 9.22 µM), inactives show at the highest dose activation, negative = inhibition, actives largely listed as activators; further: % of control where 0% means no effect; nearly all actives have a fitted effect of over 60% in size
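Huh7 reporter line, Rab9 promoter upstream of luciferase. Compound exposure 24 h at 37 °C in reduced-serum medium with 10% FBS. Read-out: luminescence.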
FLuc modulator = inhibits or activates purified firefly luciferase, miR-21 counter-screen; purified FLuc, Km substrates, luminescence inhibition; Potency, µM (series often up to 57.5 µM), inactives show at the highest dose activity change, negative = inhibition, actives largely listed as inhibitors; hit rate 6.9% among 360,000;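 further: plate controls were vehicle for no effect and reference inhibitor for full effect; nearly all actives have a fitted effect of over 55% in size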
Target sequence (P08659 whole entry, looked up): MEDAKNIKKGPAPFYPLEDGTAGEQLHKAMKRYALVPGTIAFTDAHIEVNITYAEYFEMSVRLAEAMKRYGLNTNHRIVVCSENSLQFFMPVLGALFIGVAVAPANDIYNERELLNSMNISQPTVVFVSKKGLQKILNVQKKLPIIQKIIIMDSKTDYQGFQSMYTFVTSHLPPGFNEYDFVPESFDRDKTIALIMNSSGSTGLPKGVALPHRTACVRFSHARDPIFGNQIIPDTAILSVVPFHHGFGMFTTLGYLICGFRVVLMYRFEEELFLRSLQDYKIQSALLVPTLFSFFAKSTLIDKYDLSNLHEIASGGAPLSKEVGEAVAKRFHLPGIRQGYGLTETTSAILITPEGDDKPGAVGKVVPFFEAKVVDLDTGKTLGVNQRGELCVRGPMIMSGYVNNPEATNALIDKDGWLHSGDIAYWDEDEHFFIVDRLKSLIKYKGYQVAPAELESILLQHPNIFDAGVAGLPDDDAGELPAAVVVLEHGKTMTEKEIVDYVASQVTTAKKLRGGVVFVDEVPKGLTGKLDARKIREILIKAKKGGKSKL
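Biochemical qHTS of compounds, final roughly 60 µM downward over six points, against 10 nM purified firefly luciferase using Km concentrations of substrates (10 uM D-luciferin, 10 uM ATP) in Tris acetate pH 7.5 buffer; luminescence output.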
KinaseGlo FLuc = Kinase-Glo luciferase inhibition (counter-screen); Kinase-Glo luciferase, ATP luminescence, 8 min; Q27757; Potency, µM (highest dose often 38.3 µM), inactives show at the highest dose activity change, negative = inhibition, actives largely listed as inhibitors; hit rate 0.28% among 200,000; further: on the % scale 0 is the no-effect control and ±100 the full control effect; nearly all actives have a fitted effect of over 60% in size
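Luminescence was the read-out, taken after 8-minute incubation at ambient temperature. Luciferase turned over luciferin with 10 uM ATP in imidazole pH 7.2 buffer containing KCl, MgCl2, Tween 20 and BSA.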
NPC1 prom act = NPC1 promoter activation. Huh7 NPC1 promoter luciferase reporter, 24 h. Potency, µM (series often up to 9.22 µM), for the others: top-dose activation, actives largely listed as activators. hit rate 2.4% among 320,000. AID 485313; further: % of control where 0% means no effect; nearly all actives have a fitted effect of over 60% in size
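Luminescence read-out of NPC1 promoter-driven luciferase in stably transfected Huh7 cells; compounds delivered in DMSO and left 24 h at 37C, 5% CO2, qHTS titration format.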
SMN2 splice up = SMN2 splice variant enhancement; hit rate 2.8% among 210,000; HEK293 SMN2-luciferase splicing reporter, luminescence, 30-36 h; Potency, µM (series often up to 46.1 µM), for inactives: top-dose activity change, positive = activation, hits mostly activators; further: % of control where 0% means no effect; nearly all actives have a fitted effect of over 55% in size
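HEK293 cells carry an SMN2 minigene-luciferase reporter in which exon 7 inclusion puts luciferase in frame. Cells were seeded at 2000 cells/well, attached for 10-12 hours, then exposed to compounds for 30-36 hours at 37C before ONE-Glo luminescence.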
Active calls of the source: *; ? = inconclusive; nt = not tested or not shown; [ ] = another dose, or the depositor's remark. Compounds with a hit are over-represented: about 7.5% of the library has one in this group of screens. The call rests on the fitted dose curve; in most records, active means well fitted curve in the direction sought with a large enough effect; inconclusive means small, poorly fitted or top-dose-only effect, or another doubt; inactive means no such curve, though single readings can be large; an effect the other way counts as inactive or inconclusive. Potency means the concentration at half of the fitted maximal effect.

SMILES	ELG1 genotox	Rab9 prom act	FLuc modulator	KinaseGlo FLuc	NPC1 prom act	SMN2 splice up
COc1ccc(-n2nc3c(c2NC(=O)CCCl)CSC3)cc1	-6%	5%	3%	nt	-1%	nt
CCOc1cccc(NC(=O)c2cccc(F)c2)c1	5%	8%	?	1%	9%	4%
N=C(N)SC(c1ccccc1)c1ccccc1	nt	nt	nt	-1%[7.66 µM]	nt	-3%[9.22 µM]
CSc1ccc(/C=N/NC(=O)c2cc(O)cc(O)c2)cc1	?	?	9.5µM*	?	?	?
Cc1nc2nc(Cc3ccccc3)[nH]n2c(=O)c1Cc1ccccc1	1%	-4%	-1%	1%	-2%	-8%
CC(=O)NC(CC(=O)N(Cc1ccccc1)c1cccc(C)c1)c1ccccc1 (stereo not given)	-3%	2%	-3%	nt	-2%	nt
COCCn1c(-c2cc(OC)c(OC)c(OC)c2)nc2oc3ccccc3c(=O)c2c1=O	-9%	2%	0%	-5%	-1%	14µM*
COc1ccc(CN(C)c2ccc(S(=O)(=O)N3CCN(C)CC3)cc2[N+](=O)[O-])cc1OC	3%	-29%	2%	nt	-22%	nt
COc1ccc(/C(C)=N/Nc2ccccc2Cl)c(O)c1	?	0%	11µM*	nt	0%	nt
C=CCN=C1N[C@@H](c2ccccc2)C(C(=O)OC)=C(C)N1CC	0%	-2%	1%	nt	-1%	nt
Cc1cc(-n2nc3ccccc3n2)c(O)c([N+](=O)[O-])c1	0%	-5%	2%	nt	2%	nt
CCOc1ccc(/C=N/N(C)c2ccccc2)cc1OC	4.6µM*	3.2µM*	4.8µM*	6%	?	25µM*
COc1ccccc1-n1nnnc1SCC(=O)N(C)C1CCS(=O)(=O)C1 (stereo not given)	2%	17%	-1%	nt	2%	nt
CCc1ccc(OCC(=O)Nc2cc(S(=O)(=O)CC)ccc2O)cc1	-2%	-10%	24µM*	-3%	-2%	-11%
Oc1ccc(Nc2ncnc3ccccc23)cc1	9%	4%	?	nt	-1%	nt
Cc1ccc(C(=O)N2CCN(c3ccc(NC(=S)NC(=O)c4cccs4)cc3)CC2)cc1	-10%	-23%	1%	-1%	-12%	nt
NS(=O)(=O)c1ccc2nc(NC(=O)Nc3ccccc3F)sc2c1	3.3µM*	0.4µM*	1.3µM*	nt	0.5µM*	nt
Cc1cccc(CNC(=O)c2ccc(N3Cc4ccccc4Oc4ncccc43)s2)c1	nt	nt	-1%	nt	nt	nt
Cc1nn(C)cc1/C=C/C(=O)c1ccc(O)cc1	21µM*	?	13µM*	-6%	?	-10%[1.84 µM]
N#Cc1ccc(C(=O)Nc2cccc(S(=O)(=O)NC3=NCCC3)c2)cc1	-1%	nt	nt	nt	nt	nt
CCCC(c1cc(C(C)(C)C)c(O)cc1C)c1cc(C(C)(C)C)c(O)cc1C	nt	nt	nt	-7%[7.66 µM]	nt	-22%[9.22 µM]
Cc1ccc2c(CN3CCC(C)CC3)cc(=O)oc2c1	4.6µM*	1.8µM*	7.6µM*	-3%	3.5µM*	14µM*
Cc1cccc(-c2noc(-c3ccccc3C(=O)NCC3CCCO3)n2)c1 (stereo not given)	1%	15%	11µM*	-5%	?	11%
Cc1ccc(-c2cc(-c3ccccc3)no2)c(O)c1	0.37µM*	2µM*	0.17µM*	-17%	3.2µM*	nt
O=C(Nc1ccc(N2CCCC2)c(Cl)c1)c1ccco1	?	0.5µM*	4.8µM*	-12%	1.4µM*	6.3µM*
Cc1c2cnn(CC(=O)NC3CCCC3)c(=O)c2c(C)n1Cc1ccccc1	?	?	24µM*	nt	?	nt
COc1ccc(-c2cc(C(=O)Nc3cccc(Cl)c3)no2)cc1	1.8µM*	1.1µM*	0.76µM*	nt	1µM*	nt
CCC(=O)N/N=C/c1ccc(-c2ccc([N+](=O)[O-])cc2)o1	-3%	-6%	-9%	-3%	-1%	nt
CC1CCCN(c2oc(-c3cccc4ccccc34)nc2C#N)C1 (stereo not given)	?	?	5.4µM*	-6%	?	-12%
